The source made the active and inactive calls. Unless noted, the rule behind the calls is not given here.
How the values were obtained:
[1] = system: Wnt5a (protein binding on small-molecule microarray); experiment: small molecules binding Wnt5a protein – biophysical, small-molecule microarray, 635/667 nm fluorescence, primary screen (AID 1142); details: 635 nm fluorescence, higher = more signal;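 note: fluorescence read at 667 nm with signal to noise per printed feature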
[2] = ATP-based viability of Huh7 replicon cells – cell-based, CellTiter-Glo luminescence, basal, 48 h, cytotoxicity control for HCV replication inhibitor project, primary screen (AID 1143); details: higher = more signal, called active from +8 up or from −8 down;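 note: Huh7 hepatoma cells carrying a hepatitis C replication reporter with no stimulus; test concentration not given here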
[3] = Pseudomonas biofilm growth suppression – PAO1 strain, BacTiter-Glo luminescence, LB-PBS, primary screen (AID 1144); details: P. aeruginosa PAO1 biofilm, 12 h, higher = more signal
[4] = basal CRE-LacZ reporter activity in PC12 – cell-based, unstimulated, primary screen (AID 1145); details: no forskolin, luminescence, 4.5 h, higher = more signal, called active from +8 up or from −8 down
[5] = forskolin-driven CRE-LacZ activity in PC12 – cell-based, CRE-LacZ reporter, forskolin-stimulated, primary screen (AID 1146); details: luminescence, 4.5 h, higher = more signal, called active from +8 up or from −8 down;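 note: PC12 cells with 6xCRE LacZ reporter stimulated by forskolin 10 µM; beta-galactosidase reporter signal reflecting CREB driven transcription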
[6] = biological target: Streptavidin (Streptomyces avidinii) (UniProt P22629); experiment: compounds binding control protein streptavidin – biophysical, small-molecule microarray, 635/667 nm fluorescence, artefact control for SMM compound annotation, primary screen (AID 1147); details: higher = more signal;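 note: signal reflects streptavidin binding to arrayed compounds as a control protein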
[7] = probe aInhba binding on compound microarray – biochemical, small-molecule microarray, 635/667 nm fluorescence, primary screen (AID 1148); details: higher = more signal;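 note: score merges 667nm spot fluorescence with signal-to-noise for antibody binding to printed compounds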
[8] = biological target: Torsin-1A (Homo sapiens) (UniProt O14656); experiment: TOR1A wild-type binding on microarray – cell lysate, small-molecule microarray, lysate, 635/667 nm, primary screen (AID 1149); details: COS7 hTOR1A-WT lysate, 635 nm fluorescence, higher = more signal
[9] = biological target: Torsin-1A (Homo sapiens) (UniProt O14656); experiment: torsin A mutant lysate binding on microarrays – cell lysate, small-molecule microarray, COS7 lysate, 635/667 nm fluorescence, primary screen (AID 1150); details: COS7 hTOR1A mutant lysate, 635 nm fluorescence, higher = more signal;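 note: score pools 667 nm emission and signal to noise measuring lysate protein binding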
[10] = system: Sonic hedgehog protein (Shh); experiment: Sonic hedgehog microarray binding compounds – biochemical, small-molecule microarray, 635/667 nm fluorescence, primary screen (AID 1151); details: 635 nm fluorescence, higher = more signal;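 note: Shh protein binding to compounds spotted on small-molecule microarray slides; score combines spot fluorescence intensity with signal-to-noise across triplicate slides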
[11] = optical density shifts of acrAB sulA E. coli – strain DRC41, OD650, 48 h, E. coli filamentation inducer project, primary screen (AID 1152); details: higher = more signal, called active from +8 up or from −8 down;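 note: E. coli MC1000 strain DRC41 lacking acrAB efflux pump and sulA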
[12] = probe aLefty1 binding on compound microarray – biochemical, small-molecule microarray, 635/667 nm fluorescence, primary screen (AID 1153); details: higher = more signal;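 note: score merges spot fluorescence with signal-to-noise ratio from the scanned slide images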
[13] = plasmodial surface anion channel blockers, osmotic lysis – cell-based, P. falciparum Indochina, OD700, 1 h, primary screen (AID 1154); details: P. falciparum Indochina infected RBC osmotic lysis, higher = more signal, called active from +8 up or from −8 down
[14] = plasmodial surface anion channel blockers, osmotic lysis – cell-based, P. falciparum Indochina, OD700, 2 h, primary screen (AID 1155);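 note: lysis reports solute entry through the parasite surface anion channel PSAC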; details: P. falciparum Indochina infected erythrocytes, higher = more signal, called active from +8 up or from −8 down
[15] = changes in parasitized red cell lysis, either direction – P. falciparum Indochina, OD700, 3 h, PSAC antagonist project, primary screen (AID 1156); details: P. falciparum-infected erythrocytes, osmotic lysis, higher = more signal, called active from +8 up or from −8 down
[16] = plasmodial surface anion channel blockers, osmotic lysis – cell-based, P. falciparum Indochina, OD700, 18 h, primary screen (AID 1157); details: P. falciparum Indochina infected erythrocytes, osmotic lysis OD700, 18 h; higher = more signal, called active from +8 up or from −8 down
[17] = S6 kinase pathway phospho-S6 level changes – cell-based, A549, cytoblot, luminescence, serum-stimulated, primary screen (AID 1158); details: 5 h, higher = more signal;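 note: serum-stimulated A549 lung adenocarcinoma cells; signal is phosphorylated S6 detected by cytoblot immunostaining with HRP secondary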
[18] = biological target: NADPH oxidase 2 (Homo sapiens) (UniProt P04839); experiment: compounds shifting NOX2 Amplex Red fluorescence – cell-based, HEK293-NOX2, PMA-stimulated, NOX inhibitor project, primary screen (AID 1159); details: 45 min, higher = more signal, called active from +8 up or from −8 down; note: test concentration not given here
[19] = biological target: NADPH oxidase 4 (Homo sapiens) (UniProt Q9NPH5); experiment: compounds shifting NOX4 Amplex Red fluorescence – cell-based, HEK293-NOX4, tetracycline-induced, NOX inhibitor project, primary screen (AID 1160); details: HEK293-NOX4, Amplex Red H2O2 fluorescence, 45 min; higher = more signal, called active from +8 up or from −8 down
[20] = biological target: NADPH oxidase 5 (Homo sapiens) (UniProt Q96PH1); experiment: compounds shifting NOX5 Amplex Red fluorescence – cell-based, HEK293-NOX5, NOX inhibitor project, primary screen (AID 1161); details: HEK293-NOX5, ionomycin, 45 min, higher = more signal
Chain of NADPH oxidase 5 (Homo sapiens) (Q96PH1 whole entry, looked up): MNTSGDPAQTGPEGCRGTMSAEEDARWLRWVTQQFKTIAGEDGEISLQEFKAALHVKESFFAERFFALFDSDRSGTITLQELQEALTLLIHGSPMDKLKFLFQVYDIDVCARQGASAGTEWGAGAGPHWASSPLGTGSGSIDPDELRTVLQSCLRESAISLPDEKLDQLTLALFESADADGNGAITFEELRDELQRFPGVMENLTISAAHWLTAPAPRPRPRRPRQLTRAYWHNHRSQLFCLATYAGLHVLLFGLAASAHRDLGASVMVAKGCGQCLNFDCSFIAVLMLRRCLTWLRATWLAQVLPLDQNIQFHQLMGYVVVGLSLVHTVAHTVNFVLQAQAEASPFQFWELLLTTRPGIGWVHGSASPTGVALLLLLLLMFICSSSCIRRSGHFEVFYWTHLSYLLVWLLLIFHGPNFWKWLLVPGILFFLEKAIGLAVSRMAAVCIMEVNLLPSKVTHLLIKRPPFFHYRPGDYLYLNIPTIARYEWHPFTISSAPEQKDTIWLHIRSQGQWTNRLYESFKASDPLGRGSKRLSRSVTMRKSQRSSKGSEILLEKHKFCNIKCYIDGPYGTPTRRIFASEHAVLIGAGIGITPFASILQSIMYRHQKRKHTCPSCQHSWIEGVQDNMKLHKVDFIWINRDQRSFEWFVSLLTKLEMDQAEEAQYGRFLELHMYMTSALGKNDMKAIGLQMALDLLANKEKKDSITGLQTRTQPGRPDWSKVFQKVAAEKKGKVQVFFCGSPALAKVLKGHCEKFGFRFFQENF

Chain of NADPH oxidase 4 (Homo sapiens) (Q9NPH5 whole entry, looked up): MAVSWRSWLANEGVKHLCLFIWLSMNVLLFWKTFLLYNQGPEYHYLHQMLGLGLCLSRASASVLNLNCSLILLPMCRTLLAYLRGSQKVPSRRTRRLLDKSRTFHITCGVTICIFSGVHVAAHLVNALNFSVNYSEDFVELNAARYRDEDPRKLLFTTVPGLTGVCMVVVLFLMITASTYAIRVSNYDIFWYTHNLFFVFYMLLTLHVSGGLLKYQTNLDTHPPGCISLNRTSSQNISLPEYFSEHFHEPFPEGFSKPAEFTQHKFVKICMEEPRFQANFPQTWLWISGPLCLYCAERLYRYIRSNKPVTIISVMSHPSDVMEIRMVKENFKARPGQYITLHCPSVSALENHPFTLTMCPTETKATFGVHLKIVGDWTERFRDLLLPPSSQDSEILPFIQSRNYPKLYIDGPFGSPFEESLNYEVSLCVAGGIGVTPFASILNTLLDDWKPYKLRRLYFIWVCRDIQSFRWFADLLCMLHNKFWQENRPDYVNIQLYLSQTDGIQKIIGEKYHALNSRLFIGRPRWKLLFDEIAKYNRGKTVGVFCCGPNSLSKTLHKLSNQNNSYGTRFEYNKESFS
Chain of Torsin-1A (Homo sapiens) (O14656 whole entry, looked up): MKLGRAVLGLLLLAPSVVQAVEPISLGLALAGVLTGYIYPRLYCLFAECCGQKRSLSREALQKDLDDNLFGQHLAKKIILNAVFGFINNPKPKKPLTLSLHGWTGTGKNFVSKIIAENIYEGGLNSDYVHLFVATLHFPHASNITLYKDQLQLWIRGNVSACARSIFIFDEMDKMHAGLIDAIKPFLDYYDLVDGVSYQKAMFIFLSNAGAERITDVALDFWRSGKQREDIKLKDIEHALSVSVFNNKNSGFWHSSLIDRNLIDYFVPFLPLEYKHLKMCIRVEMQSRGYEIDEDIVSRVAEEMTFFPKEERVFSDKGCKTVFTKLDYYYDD
Chain of Streptavidin (Streptomyces avidinii) (P22629 whole entry, looked up): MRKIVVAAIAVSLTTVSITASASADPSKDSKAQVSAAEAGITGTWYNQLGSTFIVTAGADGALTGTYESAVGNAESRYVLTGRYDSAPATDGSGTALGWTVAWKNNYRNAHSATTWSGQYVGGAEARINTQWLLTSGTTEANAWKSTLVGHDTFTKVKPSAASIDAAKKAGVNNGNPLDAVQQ
Chain of NADPH oxidase 2 (Homo sapiens) (P04839 whole entry, looked up): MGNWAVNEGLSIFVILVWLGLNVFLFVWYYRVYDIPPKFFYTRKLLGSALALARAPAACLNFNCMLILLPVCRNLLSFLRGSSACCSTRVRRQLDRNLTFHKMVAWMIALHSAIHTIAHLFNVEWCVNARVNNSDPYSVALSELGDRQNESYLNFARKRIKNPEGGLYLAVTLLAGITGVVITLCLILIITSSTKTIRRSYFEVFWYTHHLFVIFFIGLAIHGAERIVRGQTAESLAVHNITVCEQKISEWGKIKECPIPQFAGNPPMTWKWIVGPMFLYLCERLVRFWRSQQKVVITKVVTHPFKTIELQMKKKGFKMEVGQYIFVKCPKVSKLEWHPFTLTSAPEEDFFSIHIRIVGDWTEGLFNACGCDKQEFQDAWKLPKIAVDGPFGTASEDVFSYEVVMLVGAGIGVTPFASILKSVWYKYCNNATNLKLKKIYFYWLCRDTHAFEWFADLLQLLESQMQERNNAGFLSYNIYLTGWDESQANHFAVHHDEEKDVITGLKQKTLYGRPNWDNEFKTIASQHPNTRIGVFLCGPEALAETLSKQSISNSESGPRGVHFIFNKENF

SMILES: NC(=O)NCC#Cc1ccc2c(c1)[C@]1(C(=O)N2)[C@H](c2ccc(OCCO)cc2)N2[C@H](c3ccccc3)[C@H](c3ccccc3)OC(=O)[C@H]2[C@@H]1C(=O)NC[C@H](O)c1ccccc1
- composite z-score [1]: -0.138
- z-score [2]: -2.86 (inactive)
- z-score [3]: 0.0532 (inactive)
- z-score [4]: -0.671 (inactive)
- z-score [5]: -0.648 (inactive)
- composite z-score [6]: 0.079
- composite z-score [7]: -0.0195
- composite z-score [8]: -0.17
- composite z-score [9]: -0.288
- composite z-score [10]: 0.398
- z-score [11]: 2.63 (inactive)
- composite z-score [12]: 0.0183
- z-score [13]: 1.06 (inactive)
- z-score [14]: -0.573 (inactive)
- z-score [15]: -0.88 (inactive)
- z-score [16]: -1.81 (inactive)
- z-score [17]: 0.713
- z-score [18]: 2 (inactive)
- z-score [19]: 0.314 (inactive)
- z-score [20]: 0.742

SMILES: C=CCOC(=O)[C@@H]1[C@H]2C(=O)O[C@H](c3ccccc3)[C@H](c3ccccc3)N2[C@H](c2ccc(OCCOC(=O)[C@H]3C[C@H]4C(=O)NCC(=O)N4[C@H]3c3cccc(OCCO)c3)cc2)[C@@]12C(=O)Nc1ccc(I)cc12
- composite z-score [1]: 0.569
- z-score [2]: -0.357 (inactive)
- z-score [3]: -0.71 (inactive)
- z-score [4]: -0.264 (inactive)
- z-score [5]: -0.0891 (inactive)
- composite z-score [6]: 0.808
- composite z-score [7]: 0.0228
- composite z-score [8]: 0.724
- composite z-score [9]: 0.702
- composite z-score [10]: 1.88
- z-score [11]: -0.27 (inactive)
- composite z-score [12]: 0.248
- z-score [13]: 1.5 (inactive)
- z-score [14]: 1.56 (inactive)
- z-score [15]: 1.06 (inactive)
- z-score [16]: 1.26 (inactive)
- z-score [17]: 0.117
- z-score [18]: 1.54 (inactive)
- z-score [19]: 0.436 (inactive)
- z-score [20]: 1.55

SMILES: COc1ccc([Si](C)(C)[C@H]2[C@H](CCO)O[C@@]3(C(=O)N(Cc4cccc(N5C(=O)c6ccccc6Oc6ccccc65)c4)c4ccccc43)[C@@H]2C)cc1
- composite z-score [1]: 0.0511
- z-score [2]: -6.96 (inactive)
- z-score [3]: -0.365 (inactive)
- z-score [4]: 0.716 (inactive)
- z-score [5]: -1.1 (inactive)
- composite z-score [6]: 0.4
- composite z-score [7]: -0.05
- composite z-score [8]: -0.412
- composite z-score [9]: -0.54
- composite z-score [10]: 0.734
- z-score [11]: 0.253 (inactive)
- composite z-score [12]: 0.119
- z-score [13]: 2.63 (inactive)
- z-score [14]: 2.78 (inactive)
- z-score [15]: 0.979 (inactive)
- z-score [16]: 1.6 (inactive)
- z-score [17]: 0.87
- z-score [18]: -1.93 (inactive)
- z-score [19]: 2.27 (inactive)
- z-score [20]: 1.1

SMILES: C=CCC(OC(C)=O)[C@@H]1[C@@H](N(Cc2cccc3ccccc23)C(=O)c2ccc(-c3ccccc3)cc2)c2cc(OCCCO)ccc2N1C(=O)Cc1ccc2ccccc2c1 (stereo not given in full)
- composite z-score [1]: -0.0281
- z-score [2]: -0.182 (inactive)
- z-score [3]: 0.0777 (inactive)
- z-score [4]: -0.141 (inactive)
- z-score [5]: 0.0677 (inactive)
- composite z-score [6]: 0.911
- composite z-score [7]: 0.0108
- composite z-score [8]: -0.175
- composite z-score [9]: -0.337
- composite z-score [10]: 0.068
- z-score [11]: -0.662 (inactive)
- composite z-score [12]: -0.0164
- z-score [13]: 0.36 (inactive)
- z-score [14]: 0.35 (inactive)
- z-score [15]: -0.428 (inactive)
- z-score [16]: 0.309 (inactive)
- z-score [17]: -0.242
- z-score [18]: -1.49 (inactive)
- z-score [19]: 1.15 (inactive)
- z-score [20]: 0.311

SMILES: CN1C(=O)C2C=CC(C(O)c3ccc(-c4ccccc4)s3)N(NC(=O)OC(C)(C)C)C2C1=O (stereo not given)
- composite z-score [1]: -0.423
- z-score [2]: 0.531 (inactive)
- z-score [3]: 0.146 (inactive)
- z-score [4]: 0.436 (inactive)
- z-score [5]: -0.0651 (inactive)
- composite z-score [6]: 1.38
- composite z-score [7]: 0.0069
- composite z-score [8]: -0.043
- composite z-score [9]: 0.564
- composite z-score [10]: 0.0221
- z-score [11]: -0.898 (inactive)
- composite z-score [12]: 0.335
- z-score [13]: 0.976 (inactive)
- z-score [14]: 0.524 (inactive)
- z-score [15]: -0.254 (inactive)
- z-score [16]: 0.998 (inactive)
- z-score [17]: -1.06
- z-score [18]: -0.0373 (inactive)
- z-score [19]: -1.58 (inactive)
- z-score [20]: -0.722

From PubChem BioAssay
